Source: PubChem BioAssay (National Center for Advancing Translational Sciences (NCATS))
Shown are actives, neighbours in structure and some others; about 8.8% of the full set was active somewhere.
KB-V1 MDR tox = KB-V1 MDR subline cytotoxicity. Potency, µM (highest dose often 46.1 µM), usual class: cytotoxic. KB-V1 MDR cells viability, CellTiter-Glo, 72 h. 3.4% of 400,000 active. AID 1347076; also: potency is read from the fitted curve at half-maximal effect; nearly all actives have a fitted effect of over 60% in size
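Potencies derive from concentration-effect curves fitted to normalized luminescence (CellTiter-Glo) of KB-V1 cells treated for 72 h at 37 degrees C in phenol-red-free DMEM containing 10% FBS.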
IL-1B inflam inh = inhibitors of inflammasome signaling (IL-1 beta secretion). THP-1 LPS/ATP IL-1B secretion, AlphaLISA, 16 h; hits give low values. activity change, % at 57.5 µM. 4.7% of 360,000 active; in the data active = activity change below about -50%; inconclusive = mostly about -30% to -49%
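THP-1 cells pretreated 1 hr with compounds (up to 57.5 uM final), then stimulated with LPS (250 ng/mL final) plus ATP (1.25 mM final); secreted IL-1B measured by AlphaLISA after 16 hr, decreased signal indicating inhibition.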
HT1080 IDH1KD tx = kills HT-1080 cells with IDH1 knockdown. HT-1080 IDH1 knockdown viability, ATP luminescence, 48 h. Potency, µM (top dose mostly 46.1 µM), inactives show at the highest dose activity, negative = toxicity, hits mostly cytotoxic. 2% of 360,000 active. AID 686971;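 also: potency is read from the fitted curve at half-maximal effect; 0% = DMSO wells and -100% = cell-free medium wells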
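CellTiter-Glo luminescence after 48 h compound exposure at 37 degrees C of IDH1-knockdown HT-1080 cells in 5% FBS RPMI. %Activity scaled between DMSO wells and cell-free media wells, with curves fitted and assigned curve classes.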
HT1080NT lethal = kills 2HG-producing HT-1080-NT fibrosarcoma cells. HT-1080-NT fibrosarcoma viability, CellTiter-Glo ATP luminescence, 48 h. Potency, µM (titrated, usually from 46.1 µM), inactives show at the highest dose activity, negative = less viability, hits mostly cytotoxic. 1.6% of 360,000 active. AID 686970;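 also: NT is the 2HG producing partner of a matched IDH1 knockdown line; potency is read from the fitted curve at half-maximal effect; 0% = DMSO-treated cells and -100% = media-only wells without cells; nearly all actives have a fitted effect of over 55% in size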
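HT-1080-NT fibrosarcoma cells (2HG-overproducing), 750 cells/well in RPMI with 5% FBS, dosed after 2 h and incubated 48 h at 37C. CellTiter-Glo luminescence normalized to DMSO and no-cell wells; concentration-response curves fitted and classed.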
KB-3-1 tox = KB-3-1 parental cell cytotoxicity; 1.4% of 400,000 active; AID 1347075; KB-3-1 viability, CellTiter-Glo ATP luminescence, 72 h; Potency, µM (doses to about 46.1 µM), actives largely listed as cytotoxic; also: potency is read from the fitted curve at half-maximal effect; nearly all actives have a fitted effect of over 60% in size
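KB-3-1 cells, DMEM (no phenol red) + 10% FBS; compound by pin transfer, 72 h, 37 °C. Readout: CellTiter-Glo luminescence after 10 min. Data normalized, curve-fitted.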
Starred values were filed as active, the others as inactive; [ ] = remark or other dose. Unless noted, calls follow the shape of the dose curve; as a rule, active = well fitted curve in the direction sought with a large enough effect; inconclusive = small, poorly fitted or top-dose-only effect, or another doubt; inactive = no such curve, though single readings can be large; an effect the other way counts as inactive or inconclusive. Unless noted, % is scaled to controls: 0 for no effect and ±100 for the full control effect.

`O=C(/C=C/c1ccc(Cl)cc1Cl)Nc1cccc(S(=O)(=O)NC2=NCCC2)c1` gave KB-V1 MDR tox inactive, IL-1B inflam inh inconclusive, HT1080 IDH1KD tx inconclusive, HT1080NT lethal -9% and KB-3-1 tox inconclusive.
`N#Cc1ccc(NS(=O)(=O)c2ccc3c(c2)CCC(=O)N3)cc1` gave KB-V1 MDR tox inconclusive and KB-3-1 tox inactive.
Screening O=c1oc2ccccc2c(NC2CCCCC2)c1NS(=O)(=O)c1ccc(Br)cc1 returned KB-V1 MDR tox inactive, IL-1B inflam inh -71*, HT1080 IDH1KD tx -15%, HT1080NT lethal -10% and KB-3-1 tox inactive.
Cc1ccc(-c2ccnc(N3CCC(C(N)=O)CC3)n2)cc1 was read as KB-V1 MDR tox inactive and KB-3-1 tox inactive.
C[C@H](NC(=O)Nc1cccc(Br)c1)C(=O)O was read as KB-V1 MDR tox inactive, IL-1B inflam inh 14, HT1080 IDH1KD tx 9%, HT1080NT lethal 21% and KB-3-1 tox inactive.
Screening O=C(NC1CC1)C1CCN(S(=O)(=O)c2ccc(Cl)c([N+](=O)[O-])c2)CC1 returned KB-V1 MDR tox inactive, IL-1B inflam inh -97*, HT1080 IDH1KD tx inconclusive, HT1080NT lethal inconclusive and KB-3-1 tox inconclusive.
Screening CCOc1ccc(OCCCC(=O)NCCc2ccc(OC)cc2)cc1 returned KB-V1 MDR tox inactive, IL-1B inflam inh 34, HT1080 IDH1KD tx 3%, HT1080NT lethal 25% and KB-3-1 tox inactive.
`COc1cccc(CN(C)CC2CCCN(CCc3ccccc3C)C2)c1` (configuration not stated) gave KB-V1 MDR tox inactive, IL-1B inflam inh -26, HT1080 IDH1KD tx inconclusive, HT1080NT lethal inconclusive and KB-3-1 tox inactive.
Screening CCOC(=O)N1CCN(S(=O)(=O)c2ccc3c(c2)oc(=O)n3C)CC1 returned KB-V1 MDR tox 23µM*, IL-1B inflam inh 6, HT1080 IDH1KD tx 2%, HT1080NT lethal 3% and KB-3-1 tox inactive.
OCC1(Cc2ccc(Cl)cc2)CCN(Cc2ccccc2F)CC1 was read as KB-V1 MDR tox inactive, IL-1B inflam inh -26, HT1080 IDH1KD tx inconclusive, HT1080NT lethal inconclusive and KB-3-1 tox inconclusive.
For CCCOc1ccc(CNC(=O)C2CCN(c3nnc(N4CCCC4=O)s3)CC2)cc1 the results were KB-V1 MDR tox inactive, IL-1B inflam inh 3, HT1080 IDH1KD tx -3%, HT1080NT lethal 9% and KB-3-1 tox inactive.
For Cc1ccccc1Nc1c(-c2cccnc2)nc2ccc(Cl)cn12 the results were KB-V1 MDR tox inactive and KB-3-1 tox inactive.
COC(=O)c1cncc(C)c1 was read as KB-V1 MDR tox inactive, IL-1B inflam inh -3, HT1080 IDH1KD tx -1%, HT1080NT lethal 6% and KB-3-1 tox inactive.
`COc1ccc(C(=O)/C=C/c2ccc(OC3CSC3)cc2)cc1OC` gave KB-V1 MDR tox inactive, IL-1B inflam inh -88*, HT1080 IDH1KD tx -23%, HT1080NT lethal inconclusive and KB-3-1 tox inactive.
For CCCCn1cnc2c(oc3nc4c(cc32)CCCC4)c1=O the results were KB-V1 MDR tox inactive, IL-1B inflam inh -60*, HT1080 IDH1KD tx 1%, HT1080NT lethal -4% and KB-3-1 tox inactive.
Screening CN(c1cccc(Cl)c1)S(=O)(=O)c1cccc(C(=O)Nc2nc3ccccc3[nH]2)c1 returned KB-V1 MDR tox inconclusive, IL-1B inflam inh -62*, HT1080 IDH1KD tx inconclusive, HT1080NT lethal inconclusive and KB-3-1 tox 15µM*.
For Cc1cc(C)nc(NC(=O)c2c(F)c(F)c(F)c(C(=O)Nc3cc(C)cc(C)n3)c2F)c1 the results were KB-V1 MDR tox inactive, IL-1B inflam inh -69*, HT1080 IDH1KD tx -21%, HT1080NT lethal -19% and KB-3-1 tox inconclusive.
Screening CC(=O)c1c(C)[nH]c(C(=O)CN2C(=O)NC(CCc3ccccc3)C2=O)c1C (configuration not stated) returned KB-V1 MDR tox inactive, IL-1B inflam inh 0, HT1080 IDH1KD tx 0%, HT1080NT lethal -9% and KB-3-1 tox inactive.
For Cc1ccc(S(=O)(=O)/C(=C/Cl)NC(=O)c2ccccc2)cc1 the results were KB-V1 MDR tox inactive, IL-1B inflam inh -73*, HT1080 IDH1KD tx 21µM*, HT1080NT lethal inconclusive and KB-3-1 tox 13µM*.
O=C1C=C(NC2=CC3OC(c4ccccc4)OCC3OC2=O)CCC1 (configuration not stated) was read as KB-V1 MDR tox inconclusive, IL-1B inflam inh -117*, HT1080 IDH1KD tx 21µM*, HT1080NT lethal -26% and KB-3-1 tox inconclusive.
Screening COc1cccc(/C=N/Nc2nc(Nc3ccccc3)nc(-n3nc(C)cc3C)n2)c1O returned KB-V1 MDR tox inconclusive, IL-1B inflam inh 0, HT1080 IDH1KD tx 7.3µM*, HT1080NT lethal 6.5µM* and KB-3-1 tox 5.2µM*.
For Cc1ccc(O)c(N/C=C/C(=O)c2ccc(F)cc2)c1 the results were KB-V1 MDR tox inactive, IL-1B inflam inh -22, HT1080 IDH1KD tx inconclusive, HT1080NT lethal inconclusive and KB-3-1 tox inactive.
Screening COc1ccc(OCc2ccc(/C=N\NC(=O)c3sccc3C)o2)cc1 returned KB-V1 MDR tox inactive, IL-1B inflam inh -21, HT1080 IDH1KD tx -17%, HT1080NT lethal -25% and KB-3-1 tox inactive.
`Cc1cc(OCC(=O)Nc2ccc(Br)cc2)cc2c1C(=O)CC(C)(C)O2` gave KB-V1 MDR tox inactive, IL-1B inflam inh -81*, HT1080 IDH1KD tx -3%, HT1080NT lethal -16% and KB-3-1 tox inactive.
O=C1C=CC(=O)N1c1ccc2c(c1)Cc1cc(F)ccc1-2 was read as KB-V1 MDR tox inactive, IL-1B inflam inh -64*, HT1080 IDH1KD tx -8%, HT1080NT lethal 23% and KB-3-1 tox inactive.
COc1cc(OC)nc(Nc2nc(C(N)Cc3ccc(Cl)cc3)cs2)n1 (configuration not stated) was read as KB-V1 MDR tox inconclusive, IL-1B inflam inh -89*, HT1080 IDH1KD tx inconclusive, HT1080NT lethal 23µM* and KB-3-1 tox inconclusive.
Screening CCc1cccc(C)c1NC(=O)c1cc(=O)[nH]c2ccc(S(=O)(=O)N3CCOCC3)cc12 returned KB-V1 MDR tox inactive, IL-1B inflam inh 18, HT1080 IDH1KD tx -1%, HT1080NT lethal 4% and KB-3-1 tox inactive.
Nc1nc(Nc2ccccc2)nc(NC2CCCCC2)c1[N+](=O)[O-] was read as KB-V1 MDR tox inconclusive, IL-1B inflam inh -88*, HT1080 IDH1KD tx inconclusive, HT1080NT lethal inconclusive and KB-3-1 tox inconclusive.
